A short description of test [1]: qHTS assay to identify small molecule antagonists of the thyroid receptor (TR) signaling pathway - cell viability counter screen (AID 743064). Also: nearly all actives have a fitted effect of over 50% in size. Also: potency is read from the fitted curve at half-maximal effect. In a few lines: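 Fluorescence from CellTiter-Fluor, added after 23.5 h exposure at 37 °C, reported viability of GH3.TRE-Luc cells co-treated with compound and 1 nM T3. Measured in the same wells as the luciferase TR readout.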
A general note: qHTS replaces the single test concentration by a dilution series.

A short description of test [2]: qHTS assay to identify small molecule antagonists of the thyroid receptor (TR) signaling pathway (AID 743065). Also: nearly all actives have a fitted effect of over 55% in size. Also: potency is read from the fitted curve at half-maximal effect. A digest of the protocol: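 Antagonism measured as loss of luciferase signal in GH3 cells stably carrying a TRE-luciferase reporter, co-treated with compound and T3 (1 nM final) for 23.5 h at 37 C. Viability was read in the same well by CellTiter-Fluor.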

Test [3] concerns thyroid hormone receptor (rat, GH3 cells). Nature of the test: qHTS assay to identify small molecule agonists of the thyroid receptor (TR) signaling pathway (AID 743066; calls by dose curve).
Test [4] can be described thus: qHTS assay to identify small molecule antagonists of the estrogen receptor alpha (ER-alpha) signaling pathway - cell viability counter screen (AID 743074; calls by dose curve;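 also: HEK293 cells carrying ER-alpha-UAS-bla reporter stimulated with 17beta-estradiol; nearly all actives have a fitted effect of over 45% in size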).
Test [5] is described as follows: qHTS assay to identify small molecule antagonists of the estrogen receptor alpha (ER-alpha) signaling pathway using the BG1 cell line - cell viability counter screen (AID 743081).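 Also: compound given together with 17beta-estradiol as the ER stimulus; series mostly up to about 70 µM; nearly all actives have a fitted effect of over 45% in size.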
The next test addresses Aromatase (Homo sapiens) (UniProt P11511). The test is described as follows: qHTS assay to identify aromatase inhibitors (AID 743083). Also: series mostly up to about 70 µM; nearly all actives have a fitted effect of over 55% in size.
A short description of test [6]: qHTS assay to identify aromatase inhibitors - cell viability counter screen (AID 743084).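 Also: cells stimulated with testosterone during compound exposure; nearly all actives have a fitted effect of over 55% in size.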 Also: potency is read from the fitted curve at half-maximal effect.
Test [7] is described as follows: qHTS assay to identify small molecule that activate the aryl hydrocarbon receptor (AhR) signaling pathway - cell viability counter screen (AID 743086). Also: series mostly up to about 70 µM; nearly all actives have a fitted effect of over 45% in size. A digest of the protocol: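 Cytotoxicity counter screen: CellTiter-Fluor signal (30 min, 37 C) in 4000 HepG2 cells/well carrying the DRE-luciferase reporter, following 24 h compound exposure at 37 C.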
The nature of test [8]: qHTS assay to identify small molecule antagonists of the peroxisome proliferator-activated receptor gamma (PPARg) signaling pathway - cell viability counter screen (AID 743194). Also: nearly all actives have a fitted effect of over 55% in size. In a few lines: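 Viability was measured as CellTiter-Glo luminescence in GeneBLAzer PPARg UAS-bla HEK293H cells. These cells had been exposed 17 h at 37 C to compounds together with rosiglitazone at 50 nM final, with the beta-lactamase readout taken in the same wells.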

Test [9] can be described thus: qHTS assay for small molecule agonists of the antioxidant response element (ARE) signaling pathway (AID 743202; active = well fitted activation curve with a large enough effect in the signal ratio in the repeat runs, not every such curve was filed as active; inconclusive = weak or mixed curves, or effect the other way; inactive = no such curve, though single readings can be large or run the other way; the % refers to the signal ratio; also: potency is read from the fitted curve at half-maximal effect). A digest of the protocol: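 An ARE-responsive beta-lactamase gene stably integrated in HepG2 cells serves as reporter. After 5 h plating and 16 h compound incubation at 37 C, fluorescence of the B/G FRET substrate was measured.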
Test [10] is described as follows: qHTS assay for small molecule agonists of the antioxidant response element (ARE) signaling pathway - cell viability counter screen (AID 743203; calls by dose curve; also: nearly all actives have a fitted effect of over 55% in size). A digest of the protocol:
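CellSensor ARE-bla HepG2 cells, 2,000 per well, rested 5 hrs at 37C/5% CO2, then exposed to compound in DMSO for 16 hrs; viability read as CellTiter-Glo luminescence after 30 min at room temperature, in the reporter wells.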

Test [11] is described as follows: qHTS assay for small molecule activators of the heat shock response signaling pathway - cell viability counter screen (AID 743209). Also: nearly all actives have a fitted effect of over 50% in size. In a few lines: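 CellSensor HSE-bla HeLa cells, plated overnight at 37 C/5% CO2, were exposed to compounds in DMSO for 5 h at 37 C. Viability was then read in the same wells by CellTiter-Glo luminescence after 30 min at room temperature.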

Test [12] in a line: qHTS assay for small molecule activators of the heat shock response signaling pathway (AID 743210; active = well fitted activation curve with a large enough effect in the signal ratio in the repeat runs, with a control signal flat, not every such curve was filed as active; inconclusive = weak or mixed curves; the % refers to the signal ratio;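 also: HeLa cells with beta-lactamase reporter driven by heat shock elements; series mostly up to about 63 µM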). In a few lines: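 In HSE-bla HeLa cells, 5 h compound incubation (37 C) precedes addition of LiveBLAzer B/G substrate; after 2.5 h at room temperature, fluorescence intensity indicates reporter induction.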
The target in test [13] is Peroxisome proliferator-activated receptor gamma (Homo sapiens) (UniProt P37231). The test is described as follows: qHTS assay to identify small molecule agonists of the peroxisome proliferator-activated receptor gamma (PPARg) signaling pathway (AID 743094; active = well fitted activation curve with a large enough effect in the signal ratio in the repeat runs, not every such curve was filed as active; inconclusive = weak or mixed curves, or effect the other way; inactive = no such curve, though single readings can be large or run the other way; the % refers to the signal ratio; also: potency is read from the fitted curve at half-maximal effect). A digest of the protocol:
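GeneBLAzer PPARg UAS-bla HEK293H cells carrying a stably integrated beta-lactamase reporter were pre-incubated 5 h at 37C, then exposed to compounds in DMSO for 17 h at 37C; LiveBLAzer B/G FRET substrate was added for 1 h at room temperature and fluorescence read.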

Test [14] shares this target. Nature of the test: qHTS assay to identify small molecule antagonists of the peroxisome proliferator-activated receptor gamma (PPARg) signaling pathway (AID 743191; calls by dose curve; also: nearly all actives have a fitted effect of over 30% in size; also: potency is read from the fitted curve at half-maximal effect). A digest of the protocol: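 Beta-lactamase reporter under UAS control in HEK293H PPARg-bla cells; compound treatment 17 h at 37C. Read-out: fluorescence intensity after 1 h room-temperature incubation with LiveBLAzer B/G FRET substrate.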

Test [15] has as its target Aryl hydrocarbon receptor (Homo sapiens) (UniProt P35869). The test is described as follows: qHTS assay to identify small molecule that activate the aryl hydrocarbon receptor (AhR) signaling pathway (AID 743085).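 Also: HG2L7.5c1 human HepG2 liver cells with stably integrated DRE-driven firefly reporter; series mostly up to about 70 µM; nearly all actives have a fitted effect of over 15% in size.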 In a few lines: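 Cell line HG2L7.5c1 (human hepatoma, 20× DRE-luc). Plated, 5 h 37C, compound/DMSO added, 24 h 37C. CellTiter-Fluor 30 min 37C → fluorescence; then ONE-Glo 30 min RT → luminescence.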

The target in test [16] is Estrogen receptor (Homo sapiens) (UniProt P03372). Nature of the test: qHTS assay to identify small molecule antagonists of the estrogen receptor alpha (ER-alpha) signaling pathway (AID 743069; active = well fitted curve in the direction sought with a large enough effect in the signal ratio in the repeat runs, not every such curve was filed as active; inconclusive = weak or mixed curves, or effect the other way; inactive = no such curve, though single readings can be large or run the other way; the % refers to the signal ratio; also: potency is read from the fitted curve at half-maximal effect). In a few lines:
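Compound effects are measured against 17beta-estradiol stimulation in HEK293 cells with a UAS-controlled beta-lactamase reporter for ER-alpha. Exposure lasts 18 hr at 37C; LiveBLAzer B/G FRET substrate follows for 2 hr at room temperature.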

For test [17] the target is unchanged. The test is described as follows: qHTS assay to identify small molecule agonists of the estrogen receptor alpha (ER-alpha) signaling pathway (AID 743075; calls by dose curve).
Test [18] has the same target. The test is described as follows: qHTS assay to identify small molecule agonists of the estrogen receptor alpha (ER-alpha) signaling pathway using the BG1 cell line (AID 743079). Also: nearly all actives have a fitted effect of over 20% in size.
A short description of test [19]: qHTS assay to identify small molecule antagonists of the estrogen receptor alpha (ER-alpha) signaling pathway using the BG1 cell line (AID 743080; calls by dose curve;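 also: BG1 cells stimulated with 17beta-estradiol alongside compound; series mostly up to about 70 µM; nearly all actives have a fitted effect of over 25% in size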). In a few lines:
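Luminescence from a 4×ERE-luciferase reporter in BG1-Luc-4E2 cells served as read-out. Cells, pre-cultured 5 days in stripped-serum phenol-red-free medium, were exposed to compound with 17beta-estradiol co-stimulation for 21.5 h at 37 C.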

Several values for one entry are separate records, joined by “and”; a condition that tells them apart may be missing. Equal values may be shown once. The source holds several records for some structures; these can differ, active in one and inactive in another. Activity calls are given as the source filed them. Unless noted, calls follow the shape of the dose curve; as a rule, active = well fitted curve in the direction sought with a large enough effect in the repeat runs; inconclusive = weak or mixed curves; inactive = no such curve, though single readings can be large; an effect the other way counts as inactive or inconclusive.

Aryl hydrocarbon receptor (Homo sapiens), sequence (P35869 whole entry, looked up): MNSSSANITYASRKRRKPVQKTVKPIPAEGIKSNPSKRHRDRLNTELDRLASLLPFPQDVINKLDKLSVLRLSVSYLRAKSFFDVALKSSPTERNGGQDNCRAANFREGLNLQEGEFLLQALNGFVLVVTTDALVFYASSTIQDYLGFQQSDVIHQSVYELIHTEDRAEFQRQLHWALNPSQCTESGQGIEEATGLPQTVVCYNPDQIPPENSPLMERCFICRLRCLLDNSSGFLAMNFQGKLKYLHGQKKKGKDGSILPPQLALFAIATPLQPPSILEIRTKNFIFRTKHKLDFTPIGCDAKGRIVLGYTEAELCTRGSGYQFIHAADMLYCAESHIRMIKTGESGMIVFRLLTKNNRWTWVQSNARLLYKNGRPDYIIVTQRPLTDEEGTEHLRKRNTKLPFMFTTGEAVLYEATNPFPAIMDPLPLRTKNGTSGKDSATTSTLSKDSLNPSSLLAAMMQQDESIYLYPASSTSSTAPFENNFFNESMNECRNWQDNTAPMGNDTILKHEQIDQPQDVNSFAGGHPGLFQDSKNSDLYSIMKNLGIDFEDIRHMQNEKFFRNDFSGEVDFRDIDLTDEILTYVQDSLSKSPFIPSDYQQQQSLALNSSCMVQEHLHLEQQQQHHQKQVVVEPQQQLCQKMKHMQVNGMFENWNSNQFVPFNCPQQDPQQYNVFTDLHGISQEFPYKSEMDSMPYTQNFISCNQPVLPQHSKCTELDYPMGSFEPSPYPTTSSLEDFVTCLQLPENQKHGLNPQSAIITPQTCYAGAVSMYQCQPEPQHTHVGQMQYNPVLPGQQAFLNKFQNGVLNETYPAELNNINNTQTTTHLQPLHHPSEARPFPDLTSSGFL
Peroxisome proliferator-activated receptor gamma (Homo sapiens), sequence (P37231 whole entry, looked up): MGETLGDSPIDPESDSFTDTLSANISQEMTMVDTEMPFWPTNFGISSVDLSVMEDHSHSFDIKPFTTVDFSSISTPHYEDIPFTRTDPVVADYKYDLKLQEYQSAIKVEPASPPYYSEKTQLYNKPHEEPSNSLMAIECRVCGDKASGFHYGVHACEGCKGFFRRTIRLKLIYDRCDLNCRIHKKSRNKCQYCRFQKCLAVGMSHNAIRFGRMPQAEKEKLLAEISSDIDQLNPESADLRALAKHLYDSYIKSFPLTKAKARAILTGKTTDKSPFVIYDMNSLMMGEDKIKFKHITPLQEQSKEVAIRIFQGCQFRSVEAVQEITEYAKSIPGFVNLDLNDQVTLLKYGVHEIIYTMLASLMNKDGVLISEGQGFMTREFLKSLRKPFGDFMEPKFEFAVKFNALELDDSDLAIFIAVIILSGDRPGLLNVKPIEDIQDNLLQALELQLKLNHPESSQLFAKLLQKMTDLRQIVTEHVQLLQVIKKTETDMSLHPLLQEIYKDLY
Aromatase (Homo sapiens), sequence (P11511 whole entry, looked up): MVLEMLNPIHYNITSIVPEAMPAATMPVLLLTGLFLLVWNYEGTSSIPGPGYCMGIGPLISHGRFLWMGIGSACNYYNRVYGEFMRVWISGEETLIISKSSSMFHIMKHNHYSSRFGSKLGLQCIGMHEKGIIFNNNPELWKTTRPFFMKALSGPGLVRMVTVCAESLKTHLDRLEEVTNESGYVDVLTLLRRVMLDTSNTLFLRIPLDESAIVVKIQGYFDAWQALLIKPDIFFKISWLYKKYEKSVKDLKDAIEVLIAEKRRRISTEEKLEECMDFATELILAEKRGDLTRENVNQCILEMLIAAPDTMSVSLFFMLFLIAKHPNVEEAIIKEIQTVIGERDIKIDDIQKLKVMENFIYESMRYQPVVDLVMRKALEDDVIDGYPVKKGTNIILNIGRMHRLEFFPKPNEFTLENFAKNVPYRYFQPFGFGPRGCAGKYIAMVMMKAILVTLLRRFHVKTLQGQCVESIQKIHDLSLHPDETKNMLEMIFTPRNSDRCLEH
Estrogen receptor (Homo sapiens), sequence (P03372 whole entry, looked up): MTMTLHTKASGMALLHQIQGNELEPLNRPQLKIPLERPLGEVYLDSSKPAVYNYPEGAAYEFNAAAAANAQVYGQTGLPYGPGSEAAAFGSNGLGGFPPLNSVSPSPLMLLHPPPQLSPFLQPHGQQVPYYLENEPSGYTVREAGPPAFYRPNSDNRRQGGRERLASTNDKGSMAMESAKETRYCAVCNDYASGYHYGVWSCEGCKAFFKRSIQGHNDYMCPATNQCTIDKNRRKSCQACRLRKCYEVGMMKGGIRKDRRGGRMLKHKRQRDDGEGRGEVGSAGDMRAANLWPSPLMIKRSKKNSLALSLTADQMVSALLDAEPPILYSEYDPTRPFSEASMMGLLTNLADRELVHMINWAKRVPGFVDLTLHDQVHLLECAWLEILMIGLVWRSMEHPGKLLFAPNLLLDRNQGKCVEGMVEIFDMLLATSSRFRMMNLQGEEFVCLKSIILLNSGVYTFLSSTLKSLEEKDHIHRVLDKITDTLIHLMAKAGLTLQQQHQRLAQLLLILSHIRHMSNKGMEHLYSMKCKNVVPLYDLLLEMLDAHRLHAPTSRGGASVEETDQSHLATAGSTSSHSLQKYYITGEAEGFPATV

With `NC(=O)NO`, the Potency result (in test [1]; in test [2]; in test [5]; in the test with Aromatase (Homo sapiens); in test [6]; in [7]) was “inactive” in each case. For the same compound, the Potency result in [8], in [9] and in test [10] was “inactive” throughout. The outcome in test [3], in test [4], in test [11] and in test [12] was inactive.
Turning to `O=C(O)Cc1cccc2ccccc12`, the Potency entry (in test [1]; in [2]; in test [5]; in the test with Aromatase (Homo sapiens); in test [6]; in test [7]) was “inactive” throughout. Moreover, the Potency result in test [14], in [8], in test [9] and in test [10] was “inactive” each time. In addition, the outcome in test [3], in test [4], in test [11] and in [12] was inactive. Moreover, in test [13], the Potency was 27.5 µM (active).
For the compound `C#C[C@]1(O)CC[C@H]2[C@@H]3CCc4cc(O)ccc4[C@H]3CC[C@@]21C`, the Potency in test [2] was 16.8 µM (active) and 17.1 µM (active) and 13.7 µM (active); in test [6] it was “inactive and 48.2 µM (active)”. Moreover, the call in test [3], in test [4], in [11] and in test [12] was inactive. Besides, the Potency entry (in test [5]; in the test with Aromatase (Homo sapiens); in test [15]; in [7]; in [13]; in [8]) was “inactive” throughout. In addition, the Potency result in [9] and in test [10] was “inactive” throughout.
For `O=c1c(-c2ccc(O)cc2)coc2cc(O)cc(O)c12`, the Potency in test [1] was 21.1 µM (active) and 47.7 µM (active); in test [2] it was 11.9 µM (active) and 47.7 µM (active) and 21.7 µM (active); in [14], 48.1 µM (active) and 38.9 µM (active); in test [9], 6.74 µM (active) and 10.6 µM (active). Further, the call in test [3], in test [4], in test [11] and in test [12] was inactive. Further, the Potency entry (in test [5]; in the test with Aromatase (Homo sapiens); in [6]; in [7]; in test [13]; in [8]) was “inactive” in each case. In addition, the Potency entry in [10] was “inactive”.
As for `CCN(CC)CCOC(=O)c1ccc(N)cc1`, the Potency result (in test [1]; in test [2]; in [5]; in the test with Aromatase (Homo sapiens); in test [6]; in test [7]) was “inactive” in each case. Further, the Potency entry in test [13], in [14], in test [8], in [9] and in [10] was “inactive” in each case. In addition, the compound was called inactive in test [3], in test [4], in [11] and in [12].
In the case of `CC(C)=CCC/C(C)=C/CO`, the Potency result in test [1], in test [2], in test [5], in test [6], in test [15] and in test [7] was “inactive” throughout. The Potency entry in test [13], in test [8], in test [9] and in test [10] was “inactive” each time. Further, the result in test [3], in [4] and in test [11] was inactive.
Regarding `O=C1OC(c2ccc(O)cc2)(c2ccc(O)cc2)c2ccccc21`, the result in [4], in test [11] and in test [12] was inactive. Further, the Potency result (in [5]; in the test with Aromatase (Homo sapiens); in test [6]; in [7]; in test [13]; in test [8]) was “inactive” in each case. Also, the Potency entry in test [10] was “inactive”.
Turning to `CCc1cc(C(N)=S)ccn1`, the Potency entry in test [1], in test [2], in test [5], in [7], in test [8] and in [10] was “inactive” throughout. In addition, the call in test [3], in test [4], in [11] and in test [12] was inactive.
Regarding `COC1=CC(=O)C[C@@H](C)[C@]12Oc1c(Cl)c(OC)cc(OC)c1C2=O`, the Potency was 11.9 µM (active) and 27.1 µM (active) and 27.3 µM (active) in test [2]; 10.7 µM [inconclusive] (active) and 5.45 µM [inconclusive] (active) and 6.92 µM [inhibitor] (active) in test [16]; “inactive and 48.5 µM (active)” in test [13]; 19.5 µM (active) in test [14]. Also, the call in test [3], in test [4], in [11] and in test [12] was inactive. In addition, the Potency result in test [17], in test [18], in test [19], in test [5], in [6] and in test [15] was “inactive” throughout. Also, the Potency entry in test [7], in test [8] and in test [10] was “inactive” in each case.

The values are drawn from PubChem BioAssay (Tox21).
